Data on 75 compounds can be found in publication PMC4552634, “A New Set of Chemical Starting Points with Plasmodium falciparum Transmission-Blocking Potential for Antimalarial Drug Discovery” (PLoS ONE, 2015).

For this assay, the system named is P. falciparum stage V gametocytes. The arrangement: BacTiter-Glo ATP luminescence viability of purified stage V gametocytes in 384-well plates, per cent inhibition versus DMSO. The following applies: 48 h, 5 µM, inhibitor.

Where two headings read alike, the source gives them in different places. In all, about 13,000 compounds went through this assay and about 3,200 (25%) showed an effect of 50% or more. Some of the results follow.

Turning to `Cc1c(CNCCCNc2cc(=O)c3ccccc3[nH]2)sc(C(F)=C(F)F)c1Br` [TCMDC-141189], the % Inhibition (usually the relative decrease from the control value, in per cent) was -2.633%. `CC1(C)NC(N)=NC(=N)N1OCCCO` [TCMDC-131559]: the “% Inhibition” value came to -1.825%. Regarding `Cc1cc(N[C@@H](CC(C)C)C(=O)NCc2cccs2)nc(NCCc2ccc(F)cc2)n1` [TCMDC-134794], the “% Inhibition” value is on record as 46.14%. On the same count and under the same terms, for `Cc1cc(NC(=O)Nc2ccc(C(C)C)cc2)c2ccccc2n1` [TCMDC-139826] the value was 6.688%. For `O=C(C=Cc1ccc(-c2ccccc2)cc1)NC1CCC(CN2CCC(c3c[nH]c4ccccc34)CC2)CC1` (stereo not drawn) [TCMDC-139935], under “% Inhibition”, the “% Inhibition” value is listed as 108%. The same measure, in the same setting: for `O=C(C=Cc1ccc(-c2ccccc2)cc1)NC1CCC(CN2CCC(c3c[nH]c4ccccc34)CC2)CC1` (stereo not drawn) [TCMDC-139951] the value was 123.9%. Take `C[C@H](Cc1ccc(OCCCCCOc2ccc(C[C@@H](C)NC[C@H](O)c3cccc(Cl)c3)cc2)cc1)NC[C@H](O)c1cccc(Cl)c1` [TCMDC-131563]: the “% Inhibition” value came out at 110.4%.

For `Cc1noc(C)c1-c1cccc(CNCc2ccc(-c3cccc(-c4nc5cc(C(F)(F)F)ccc5[nH]4)c3)cc2)c1.O=C(O)C(F)(F)F` [TCMDC-133051], the “% Inhibition” value is listed as -9.881%. The same measure, in the same setting: for `CC(=O)Oc1cc(C)ccc1C1CCN(CCCCNC(=O)c2ccc(NC(=O)c3ccc(Cl)cc3)cc2)CC1` [TCMDC-138630] the value was -17.17%; for `O=S(=O)(Nc1ccc(-c2ccc(CN3CCCC3)cc2)cc1)c1cccc2cccnc12` [TCMDC-136475], 27.58%; for `Cc1ccc(NC(=O)c2cc(S(=O)(=O)NC(C)(C)C)ccc2C)nc1` [TCMDC-125009], 54.13%.

Regarding `CC(C)C[C@H](NC(=O)c1cc2ccccc2s1)C(=O)N[C@H]1CCN(Cc2ccc(OC[C@@H]3CCCN3C)c(Cl)c2)C1` [TCMDC-140292], the “% Inhibition” value is listed as 28.24%. Consider `Cc1[nH]c(C)c(-c2ccc(-c3ccc(OCC(F)(F)F)cc3)nc2)c(=O)c1Cl` [TCMDC-132306], for which the “% Inhibition” value is listed as 43.23%.

Take `COc1ccc(-c2cnc3ccc(NC4CCC(O)CC4)nn23)cn1` (stereo not drawn) [TCMDC-136694]: the “% Inhibition” value is reported as 36.86%. For `COc1ccc2nccc([C@@H](O)CN3CCC(NC(=O)C(c4ccsc4)N4CCN(c5ccccc5)CC4)CC3)c2c1` (stereo partly drawn) [TCMDC-140985], the “% Inhibition” value was -15.82%.

With `CC(=O)c1cccc(NC(=O)c2ccc(Cl)c(S(=O)(=O)N3CCc4ccccc43)c2)c1` [TCMDC-124431], the “% Inhibition” value is given as 4.693%.

With `NS(=O)(=O)c1cccc(-c2ccc3c(=O)[nH]cnc3c2)c1` [TCMDC-136756], the “% Inhibition” value was 63.64%. With `O=C(N[C@@H](CC1CCCCC1)C(=O)NCCN1CCCCC1)c1ccc(O)c(-c2cccc(C(F)(F)F)c2)c1` [TCMDC-140818], the “% Inhibition” value is reported as 37.36%. On the same count and under the same terms, for `NC(=O)C1CCN(Cc2cccc(-c3cccc(-c4nc5cc(C(F)(F)F)ccc5[nH]4)c3)c2)CC1.O=C(O)C(F)(F)F` [TCMDC-132696] the value was -65.64%; for `CC(C)C1=NCc2ccc([N+](=O)[O-])cc2C(=O)N1` [TCMDC-131785], -3.925%; for `Cc1ccccc1NC(=O)C1CSCN1C(=O)OCc1ccccc1` (stereo not drawn) [TCMDC-125742], -21.88%. The same measure, in the same setting: for `CCCN(CCC)S(=O)(=O)c1ccc(C(=O)Nc2nc3ccc(-c4cc(=O)[nH]c(Nc5ccccc5Cl)n4)cc3[nH]2)cc1` [TCMDC-135852] the value was -12.1%; for `Nc1nc(N)c2c(ccc3c2ccn3Cc2ccc(-c3ccccc3)cc2)n1` [TCMDC-137813], 115.8%. With `c1cc(CN2CCN(c3ccncc3)CC2)cc(-c2cccc(-c3nc4ccccc4[nH]3)c2)c1` [TCMDC-132923], the “% Inhibition” value is reported as 40.29%. The same measure, in the same setting: for `CC(C)C[C@@H](/C=N/N1CCOC1=O)NC(=O)[C@H](CC(C)C)NC(=O)c1ccc(OCCN2CCOCC2)cc1` [TCMDC-136170] the value was -12.99%; for `Clc1ccc(OCc2ccccc2)c(-c2nc(-c3nc4ccc(Cl)cc4[nH]3)cs2)c1` [TCMDC-136728], -8.781%.

Regarding `COC(=O)c1ccc2nc(-c3ccc(C(=O)NC4CCN(Cc5ccccc5)CC4)s3)[nH]c2c1` [TCMDC-140426], the “% Inhibition” value came out at -65.59%. Same read-out and setting: for `O=C(Nc1ccc(Oc2ccccc2)cc1)N(CCN1CCCC1)Cc1ccc(-c2ccc(CN3CCNCC3)cc2)cc1` [TCMDC-139652] the value was 103.6%; for `CCC(C(=O)Nc1cc(=O)[nH]c2nc(-c3ccco3)nn12)c1ccccc1` (stereo not drawn) [TCMDC-125323], -11.89%; for `O=C(Nc1cccc(-c2ccc(-c3nc4cc(F)ccc4[nH]3)s2)c1)c1cccnc1` [TCMDC-136931], -7.86%. The same measure, in the same setting: for `O=C(Nc1cccc(CN2CCCN(CC3CCCCC3)CC2)c1)c1cc2ccccc2s1` [TCMDC-141863] the value was -96.88%; for `CC1CCC(NCc2c(O)ccc3ccccc23)CC1` (stereo not drawn) [TCMDC-137602], -21.28%. The same measure, in the same setting: for `Cn1cc(CN2CCCC(COC(c3ccccc3)c3ccccc3)C2)cn1` (stereo not drawn) [TCMDC-136042] the value was 17.19%.

For `COc1ccc2ncc(Cl)c(CCN3CC[C@@H](CNCc4cc5c(cn4)OCS5)C3)c2n1` [TCMDC-135904], the “% Inhibition” value was -4.396%. On to `COc1ccc(NC(=O)[C@H](Cc2ccccc2)Nc2cc(C)nc(NCCc3cccs3)n2)cc1` [TCMDC-134873], for which the “% Inhibition” value was 39.58%. Consider `N#CCCN1CCN(Cc2cccc(-c3ccc(-c4nc5ccc(F)cc5[nH]4)cc3)c2)CC1` [TCMDC-133860], for which the “% Inhibition” value is recorded as -16.76%. On the same count and under the same terms, for `CCNc1cc(C(=O)N[C@@H](Cc2ccccc2)[C@H](O)CNCCc2ccccc2)cc(N2CCCC2=O)c1` [TCMDC-141682] the value was 21.5%; for `Nc1ccn([C@@H]2O[C@H](COC(c3ccccc3)(c3ccccc3)c3ccccc3)[C@@H](O)[C@@H]2O)c(=O)n1` [TCMDC-131864], 13.5%; for `CN1CCc2cc(I)c(O)cc2C1Cc1ccccc1Cl` (stereo not drawn) [TCMDC-137321], -44.87%. On the same count and under the same terms, for `CN(c1ccc(F)cc1)S(=O)(=O)c1ccc(Cl)c(C(=O)Nc2cccc(C#N)c2)c1` [TCMDC-123717] the value was 11.84%; for `CC(C)(C)C(=O)N1CCN(c2ccc([N+](=O)[O-])c(NC3CC3)c2)CC1` [TCMDC-123687], 84.84%; for `O=C(/C=C/c1cccs1)NC1CCC(CN2CCC(c3c[nH]c4ccccc34)CC2)CC1` (stereo not drawn) [TCMDC-139759], 42.82%.

For the compound `CC1CC(NCCCNc2cc(=O)c3ccccc3[nH]2)c2c(Cl)c(Cl)cc(Cl)c21` (stereo not drawn) [TCMDC-139486], the “% Inhibition” value is 41.94%. On the same count and under the same terms, for `O=C(Nc1ccnc2ccccc12)NC1CCN(Cc2ccccc2)CC1` [TCMDC-139643] the value was -13.5%; for `COc1ccc(C(C(=O)NC2CCN(C[C@H](O)c3ccnc4ccc(OC)cc34)CC2)N2CCN(c3ccc(F)cc3)CC2)cc1` (stereo partly drawn) [TCMDC-140993], -29%. Same read-out and setting: for `CCc1cc2c(Sc3nnc(N)s3)ncnc2s1` [TCMDC-123993] the value was 80.67%; for `COc1ccc(CNCc2ccsc2)cc1-c1ccc(S(=O)(=O)NCCN2CCCC2)s1` [TCMDC-132298], 91.71%; for `CCCC(CCC)n1ccc2c3c(N)nc(N)nc3ccc21` [TCMDC-137949], 60.59%.

For `O=c1ccc2ncc(Cl)c3c2n1CC3CN1CCC(NCc2cc3c(cn2)OCCO3)CC1` (stereo not drawn) [TCMDC-135967], the “% Inhibition” value worked out at 20.98%. Still for that read-out and setting: for `Cc1ccccc1C1CCN(c2ccc(NC(=O)c3ccc(Cl)nc3)cc2)CC1` [TCMDC-134586] the value was 25.08%. Take `CCCCCC(C)N=C(Nc1ccc(C#N)cc1O)Nc1ccccc1Br` (stereo not drawn) [TCMDC-140129]: the “% Inhibition” value is -25.57%.

As for `COc1ccc(C2CC(c3cccs3)=NN2C(=O)c2ccccc2)cc1OC` (stereo not drawn) [TCMDC-123755], the “% Inhibition” value is listed as -49.1%. The same measure, in the same setting: for `COc1ccc(C2C(C(=O)Nc3ccccc3)=C(C)Nc3c(C(=O)Nc4ccccc4)cnn32)cc1` (stereo not drawn) [TCMDC-125284] the value was -13.81%; for `O=C(Nc1ccc(Cl)cc1)N[C@H]1CCN(CCCCCNC(=O)C2CC2c2ccc(Cl)c(Cl)c2)C1` (stereo partly drawn) [TCMDC-136262], 1.23%; for `CCCNC(=O)Nc1cc2cc(-c3ccc(CN4CCCC4)cc3)ccc2n2c(C)nnc12` [TCMDC-136718], 108.6%. Same read-out and setting: for `COc1c(C)[nH]c(C)c(-c2ccc(Oc3cccc(C(F)(F)F)c3)cc2)c1=O` [TCMDC-135253] the value was 67.89%; for `COc1cc(F)c2nccc([C@@H](O)CN3CCC(NCc4nc5c(F)cccc5[nH]4)CC3)c2c1` [TCMDC-140970], -8.506%. Take `COc1ccc(-c2csc3ncnc(Cl)c23)cc1` [TCMDC-123805]: the “% Inhibition” value is recorded as 65.98%. The same measure, in the same setting: for `COc1ccccc1C1CCN(CCCCNC(=O)c2ccc(NC(=O)c3ccc(Cl)cc3)cc2)CC1` [TCMDC-138239] the value was 21.16%; for `Cc1c(C)n(C2CCCCC2)c2ncnc(OC3CCN(CC(=O)N4CCCC4)CC3)c12` [TCMDC-124854], 2.854%; for `O=C(Nc1ccc(-c2nc3ccccc3[nH]2)cc1)c1ccc(Cl)s1` [TCMDC-123725], -15.63%. Take `CCOC(=O)C(=CNc1ccc(Cc2cnc(N)nc2N)cc1CC)C(=O)OCC` [TCMDC-137346]: the “% Inhibition” value is 53.58%. Consider `CC(=NNC(=S)NCc1ccco1)c1ccccn1` [TCMDC-137906], for which the “% Inhibition” value amounted to 99.6%. For `COc1ccc(C=CC(=O)NC(=O)c2ccccc2OC(=O)c2ccccc2)cc1OC` [TCMDC-125709], the “% Inhibition” value is on record as 14.45%. On the same count and under the same terms, for `O=S(=O)(NCCN1CCCC1)c1ccc(-c2cccc(CNCc3ccsc3)c2)s1` [TCMDC-132274] the value was 102.4%; for `CC(C)N1CCN(C(CN2CCN(CCCOc3ccccc3-c3ccccc3)CC2)c2ccc(F)cc2)CC1` (stereo not drawn) [TCMDC-135499], 44.69%; for `COc1ccc(CC(=O)Nc2ccc(Nc3nc(C)cc(N(C)C)n3)cc2)cc1` [TCMDC-124973], 14.2%.

As to `O=C(Nc1cccc([N+](=O)[O-])c1)N(Cc1ccc(Cl)c(Cl)c1)C1CCNCC1` [TCMDC-141400], the “% Inhibition” value turned out to be 39.3%. Same read-out and setting: for `CCCCc1cc(=O)oc2cc(C)cc(OCc3ccccc3F)c12` [TCMDC-125642] the value was 42.72%. On the same count and under the same terms, for `CC(=O)Nc1nc(C(=O)Nc2ccc(-c3ccc(-c4nc5ccccc5[nH]4)cc3)cc2)cs1` [TCMDC-137128] the value was -5.634%. Same read-out and setting: for `COc1cccc(NC(=O)[C@H](C(C)C)n2c(=O)[nH]c3ccccc3c2=O)c1` [TCMDC-125133] the value was 96.89%. With `Cc1cc(N[C@@H](Cc2ccccc2)C(=O)NC2CCCC2)nc(NCC2CCCCC2)n1` [TCMDC-134927], the “% Inhibition” value is -16.19%. Same read-out and setting: for `Cc1cccc2[nH]c(-c3ccc(-c4ccc(NC(=O)Nc5ccc(Cl)cc5)cc4)cc3)nc12` [TCMDC-133184] the value was -26.89%; for `Cc1cccc2[nH]c(-c3ccc(-c4cccc(NC(=O)CCc5cnc[nH]5)c4)cc3)nc12` [TCMDC-132153], 72.28%. As for `O=C(/C=C/c1ccc(Cl)c(Cl)c1)NCCCCCN1CCC(NC(=O)c2ccc([N+](=O)[O-])cc2)CC1` [TCMDC-135843], the “% Inhibition” value turned out to be 15.45%.
